LmPK inh: blocks Leishmania mexicana pyruvate kinase activity. 290,000 tested, 0.37% active. Potency, µM (doses to about 57.5 µM), for the others: top-dose activity change, negative = inhibition, hits mostly inhibitors. Q27686. purified LmPK, Kinase-Glo ATP luminescence, 1 h; further: potency means the concentration at half of the fitted maximal effect; on the % scale 0 is the no-effect control and ±100 the full control effect
Target sequence (Q27686 whole entry, looked up): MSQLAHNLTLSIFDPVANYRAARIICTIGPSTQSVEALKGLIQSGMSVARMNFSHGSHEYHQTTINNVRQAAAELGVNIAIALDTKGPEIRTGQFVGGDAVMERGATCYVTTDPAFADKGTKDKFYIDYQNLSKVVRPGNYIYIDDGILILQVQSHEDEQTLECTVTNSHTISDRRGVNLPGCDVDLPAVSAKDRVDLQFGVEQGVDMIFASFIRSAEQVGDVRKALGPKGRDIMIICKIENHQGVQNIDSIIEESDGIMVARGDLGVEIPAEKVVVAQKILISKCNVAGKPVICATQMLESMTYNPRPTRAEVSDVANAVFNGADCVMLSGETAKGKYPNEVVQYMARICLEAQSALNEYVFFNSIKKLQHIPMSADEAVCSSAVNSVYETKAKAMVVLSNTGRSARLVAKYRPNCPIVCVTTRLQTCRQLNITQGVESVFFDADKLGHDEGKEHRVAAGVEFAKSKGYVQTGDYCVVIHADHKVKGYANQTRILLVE
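Purified LmPK (0.1 nM) with 0.5 mM PEP and 0.1 mM ADP in imidazole buffer pH 7.2 with MgCl2/KCl, 1 h at room temperature. ATP formed was read by luciferase luminescence and normalized to no-enzyme and uninhibited controls.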
FBPA Giardia inh: inhibitors of Giardia lamblia fructose-1,6-bisphosphate aldolase; Potency, µM (top dose mostly 59.6 µM), without a hit: at the top dose activity, negative = inhibition, most hits filed as inhibitors; purified Giardia FBPA; 290,000 tested, 0.71% active; A8B2U2; further: potency means the concentration at half of the fitted maximal effect; on the % scale 0 is the no-effect control and ±100 the full control effect; nearly all actives have a fitted effect of over 55% in size
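40 nM FBPA preincubated 10 min at RT with compound (up to 57.5 uM final), then substrate plus GAPDH/TPI/NAD/arsenate coupling and diaphorase/resazurin added. Fluorescence read after 20 min at RT, 525/598 nm.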
Shiga toxin inh: inhibitors of Shiga toxin in Vero cells; Vero cells, Shiga toxin protein synthesis inhibition reporter; inhibition, % at 38.7 µM; 290,000 tested, 9.2% active; AID 2315; in the data active means inhibition mostly above about 28%, no sharp cut-off; inactive means mostly below about 43%; further: 0% is about no effect
Cycloheximide cs: affects cycloheximide protein synthesis inhibition readout, counter-screen; cell reporter, cycloheximide protein synthesis inhibition counterscreen; 300,000 tested, 12% active; max response, %; AID 2314; in the data active means max response mostly above about 13%, no sharp cut-off; inactive means mostly below about 14%; further: read at 38.3 µM for the half of the compounds with a filed dose; 0% is about no effect
TbPYK inhibitor: T. brucei pyruvate kinase inhibition | Potency, µM (highest dose often 76.8 µM), for the others: at the highest dose activity, negative = inhibition, usual class: inhibitors | TbPYK enzyme, Kinase-Glo Plus ATP luminescence, 45 min | 410,000 tested, 0.12% active | Q57TT1; further: potency means the concentration at half of the fitted maximal effect; on the % scale 0 is the no-effect control and ±100 the full control effect; nearly all actives have a fitted effect of over 50% in size
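Luminescent Kinase-Glo Plus end-point after 45 min room-temperature reaction of T. brucei pyruvate kinase started with 130 uM ADP (final). Buffer TEA 50 mM pH 7.2 with KCl, MgCl2, BSA, Tween-20; titration-based qHTS with fitted concentration-effect curves.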
Sm TGR block: S. mansoni TGR enzyme inhibition. 360,000 tested, 3% active. Q962Y6. purified TGR, DTNB reduction, TNB absorbance 405 nm. AID 485364. Potency, µM (highest dose often 114 µM), for the others: at the top dose activity change, negative = inhibition, most hits filed as inhibitors; further: potency means the concentration at half of the fitted maximal effect; on the % scale 0 is the no-effect control and ±100 the full control effect; nearly all actives have a fitted effect of over 60% in size
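Kinetic colorimetric format: TGR-catalysed, NADPH-driven DTNB reduction monitored via TNB absorbance. Enzyme dispensed at 20 nM; compound exposure 15 min at room temperature before reaction start.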
Starred values were filed as active, the others as inactive; ? = inconclusive; · = no result given; ! = not active in a repeat; [ ] = remark or other dose. Only a selection was taken, and hits are over-represented in it overall. Unless noted, the call rests on the fitted dose curve; in most records, active means well fitted curve in the direction sought with a large enough effect; inconclusive means small, poorly fitted or top-dose-only effect, or another doubt; inactive means no such curve, though single readings can be large; an effect the other way counts as inactive or inconclusive.

SMILES | LmPK inh | FBPA Giardia inh | Shiga toxin inh | Cycloheximide cs | TbPYK inhibitor | Sm TGR block
CCC(=O)Nc1cccc(-n2nnnc2SCC(=O)N2CCCCC2)c1 | 0.7% | 4.2% | 27.4 | 17.5* | 0.1% | ·
O=[N+]([O-])c1ccc(N=Cc2ccc(Br)c([N+](=O)[O-])c2)cc1 | 1.1% | -11.8% | -11.8 | -0.7 | 1.3% | 31.6µM*
C=Cc1ccc(Cn2c(=O)n(-c3ccc(C)cc3)c(=O)c3c2c2cc(OC)ccc2n3C)cc1 | · | · | · | · | 0.0% | 3.9%
c1cncc(-c2nnc(-c3ccco3)o2)c1 | 5.0% | 0.6% | 16.4 | 1.4 | 3.1% | -19.8%
Cc1cccc(C(=O)NNC2=C(C(=O)C(F)(F)F)CCC2)c1O | 8.6% | -6.2% | 16.8 | 15.3 | -0.7% | -9.8%
COc1cccc(CN2CCC(n3nccc3NC(=O)CCOc3ccccc3)CC2)c1 | 4.8% | · | -7.6 | -2.1 | -0.3% | -2.9%
O=C(CN1CCN(C(=O)c2ccc(-c3nc4ccccc4s3)o2)CC1)Nc1ccc(F)cc1 | · | · | · | · | 1.8% | -4.6%
CCc1cccc(NC(=O)CCc2c(C)nn(-c3ccc(N4CCCCC4)nn3)c2C)c1 | 7.9% | 18.9% | 95.0* | 40.2* | 3.9% | 10.6%
CCOC(=O)C1(CCc2ccccc2)CCN(C(=O)C2=C(C)OCCO2)CC1 | 0.4% | 4.7% | 41.7* | 22.5* | 3.4% | -0.4%
CC(C)CNC(=S)Nc1ccccc1F | -2.1% | -5.3% | 11.3 | 5.4 | 10.7% | -14.0%
COC(=O)c1ccc(NC(=O)c2cccc(C)c2)cc1 | -5.0% | -1.3% | 36.8 | 18.9* | -4.6% | 89.1µM*
CN(O)/C=N/C(=S)Nc1ccc(Cl)cc1Cl | -2.2% | ? | 14.0 | 9.3 | -13.3% | 0.562µM*
CCOc1ccc2c(c1)n([O-])c1c([n+]2=O)CCCC1 | -6.3% | 14.1µM* | 39.9 | 16.4 | -12.7% | 5.62µM*
Cc1ccc(C)c(C(=O)COC(=O)Cn2c(C)csc2=O)c1 | -9.6% | · | 4.0 | 14.2 | -4.7% | 1.0%
CCOC(=O)C1=NOC2(C1)C(=O)Nc1ccc(OC)cc12 (stereo not drawn) | · | · | · | · | 0.3% | ·
O=C1c2ccccc2C(=O)N1c1ccc(Cl)cc1 | -6.7% | 1.0% | -10.7 | 10.1 | · | 7.8%
O=C(NCCO)c1ccc(CSc2nc3ccccc3[nH]2)cc1 | -5.0% | 0.3% | 18.5 | 17.4* | -4.2% | -2.3%
Cc1ccc(-n2ncc3c(NCc4ccco4)ncnc32)cc1C | -1.1% | 4.1% | 91.2* | 50.9* | -2.6% | 1.1%
Cc1ccccc1OC(=O)c1snnc1C | · | · | · | · | 0.2% | 7.0%
COc1ccc2oc(=Nc3cccc(F)c3)c(C(N)=O)cc2c1 | -0.1% | 0.5% | 72.8* | 34.2* | -6.1% | -10.4%
Cc1ccc(-c2nnc(Nc3ccc(O)cc3)c3ccccc23)cc1S(=O)(=O)NCC1CCCO1 (stereo not drawn) | · | · | · | · | 0.7% | -19.9%
CCCCCC(=O)NNC(=S)NC(=O)c1cccc([N+](=O)[O-])c1 | 0.4% | ? | 0.8 | -1.4 | ? | 1.58µM*
O=C(OCC1COc2ccccc2O1)c1ccccc1F (stereo not drawn) | 8.7% | 0.5% | 24.6 | 19.0* | -1.7% | -16.0%[11.4 µM]
Cc1ccc(/C=C/C(=O)O)cc1S(=O)(=O)Nc1ccc(C(=O)O)cc1 | 0.0% | -14.4% | 17.5 | 1.3 | -5.4% | 35.5µM*
COc1ccccc1/C=C/C(=O)Nc1ccc2c(c1)CCC2 | 3.1% | -8.5% | 34.0* | 35.3* | -5.3% | -0.6%
SMILES | LmPK inh | FBPA Giardia inh | Shiga toxin inh | Cycloheximide cs | TbPYK inhibitor | Sm TGR block
COC(=O)c1c(NC(=O)C2CCCCC2C(=O)O)sc2c1CCCCC2 (stereo not drawn) | 1.3% | 27.0% | 83.9* | 40.1* | -5.4% | ·
CCOC(=O)N/N=C\c1ccc(OC(=O)c2ccc3c(c2)OCO3)cc1 | -3.7%[11.5 µM] | -13.4% | 34.8 | 41.8* | -2.4% | 18.3%
O=C(c1ccco1)N1CCC(c2nc3c(nnn3Cc3ccccc3Cl)c(=O)[nH]2)CC1 | -2.8% | 2.0% | -3.4 | -5.9 | -7.2% | 0.4%
Cc1cccc(C2NC(=O)c3c(sc(C)c3C)N2)c1O (stereo not drawn) | -7.3% | -8.5% | 14.7 | 5.4 | -5.3% | 1.3%
Cc1ccc2oc(C(=O)NCCC3CCCCO3)c(C)c2c1 (stereo not drawn) | -3.3% | · | 63.0* | 26.4* | -13.0% | 5.5%
CCOC(=O)C1CCN(c2ncnc3c2cnn3-c2ccc(Cl)cc2)CC1 | 1.2% | 1.0% | 7.9 | -1.7 | -0.6% | 3.6%
CN(C)C(=O)Nc1ccccc1 | -0.1% | 4.7% | 87.6*! | 40.7*! | 3.4% | 24.5%

Assay outcomes from PubChem.
